# ADAM10 inh = inhibitors of human ADAM10. O14672. recombinant ADAM10, EDANS/DABCYL FRET peptide cleavage, 3 h. inhibition, % at 7 µM. actives 0.62% (n = 370,000). AID 720582;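 active means inhibition above a per-campaign cutoff equal to the mean of compounds falling between control-based bounds plus 3 SD, cut at about 20% in these data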;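 further: 0% = DMSO wells while the 100% control is not disclosed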
# ADAM17 inh = inhibitors of human ADAM17. inhibition, % at 6.95 µM. recombinant ADAM17, EDANS/DABCYL FRET peptide cleavage. P78536. actives 0.83% (n = 370,000). AID 720648;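 active means inhibition above the mean of compounds lying between control limits plus 3 SD, set per campaign, cut at about 8.5% in these data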;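 further: 0% = DMSO-only wells as the low control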
# HGIII-sPLA2 inh = Blocks human group III sPLA2 activity. AID 743126. actives 0.56% (n = 370,000). QFRET BODIPY PC-A2 liposome hydrolysis, fluorescence. inhibition, % at 12.2 µM. Q9NZ20;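 active means inhibition above mean plus 3 SD of compounds lying within the high and low control bounds, cut at about 19% in these data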;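 further: 0% = median of test compound wells and 100% = no enzyme DMSO wells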
# PLCg1 inh = inhibitors of human phospholipase C gamma1; inhibition, % at 12.2 µM; actives 0.84% (n = 370,000); P19174; AID 720700; purified PLC-gamma1, fluorogenic substrate, fluorescence; in the data active means inhibition above about 9.5%
# Target sequence (P19174 whole entry, looked up): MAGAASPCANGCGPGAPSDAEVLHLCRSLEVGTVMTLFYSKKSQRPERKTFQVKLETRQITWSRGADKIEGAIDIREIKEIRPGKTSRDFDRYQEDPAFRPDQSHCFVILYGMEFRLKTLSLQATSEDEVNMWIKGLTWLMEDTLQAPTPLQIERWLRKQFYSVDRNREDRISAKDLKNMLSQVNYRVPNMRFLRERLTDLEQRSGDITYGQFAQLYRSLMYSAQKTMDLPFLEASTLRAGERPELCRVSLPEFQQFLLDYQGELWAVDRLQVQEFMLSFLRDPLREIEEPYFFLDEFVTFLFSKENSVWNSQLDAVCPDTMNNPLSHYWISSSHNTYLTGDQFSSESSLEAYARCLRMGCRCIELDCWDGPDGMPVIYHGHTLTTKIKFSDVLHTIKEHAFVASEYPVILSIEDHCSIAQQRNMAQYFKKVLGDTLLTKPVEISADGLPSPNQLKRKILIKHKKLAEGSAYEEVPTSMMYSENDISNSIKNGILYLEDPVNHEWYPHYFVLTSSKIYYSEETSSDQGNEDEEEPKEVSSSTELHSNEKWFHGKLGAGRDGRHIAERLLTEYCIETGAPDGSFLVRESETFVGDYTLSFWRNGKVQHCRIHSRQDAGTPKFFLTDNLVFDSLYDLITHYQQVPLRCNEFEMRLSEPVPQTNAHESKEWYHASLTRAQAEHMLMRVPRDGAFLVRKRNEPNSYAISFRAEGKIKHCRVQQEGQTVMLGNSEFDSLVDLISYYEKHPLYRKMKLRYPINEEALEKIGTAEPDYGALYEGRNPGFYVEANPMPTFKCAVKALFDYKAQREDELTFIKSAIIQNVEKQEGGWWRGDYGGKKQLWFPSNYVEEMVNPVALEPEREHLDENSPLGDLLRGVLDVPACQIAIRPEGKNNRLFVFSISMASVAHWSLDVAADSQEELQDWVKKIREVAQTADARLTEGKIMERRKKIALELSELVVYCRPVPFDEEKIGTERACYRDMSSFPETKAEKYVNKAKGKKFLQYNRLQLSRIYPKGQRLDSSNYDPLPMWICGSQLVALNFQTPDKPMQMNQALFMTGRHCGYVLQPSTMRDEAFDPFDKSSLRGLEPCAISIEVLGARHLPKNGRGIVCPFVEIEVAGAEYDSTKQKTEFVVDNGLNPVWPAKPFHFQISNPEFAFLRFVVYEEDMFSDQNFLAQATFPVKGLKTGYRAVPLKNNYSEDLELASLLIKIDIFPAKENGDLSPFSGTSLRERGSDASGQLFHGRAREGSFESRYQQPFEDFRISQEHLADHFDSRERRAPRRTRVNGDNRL
# PLCb3 inh = blocks human PLC-beta3 enzyme activity. actives 0.18% (n = 370,000). AID 720704. Purified PLC-beta3, fluorogenic substrate, fluorescence. Q01970. inhibition, % at 12.2 µM; in the data active means inhibition above about 11%;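 further: 0% = median of compound wells on plate and 100% = full blocker control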
# proKLK7 act = proKLK7 (human) activation, primary screen | P49862 | purified proKLK7, EDANS-DABCYL substrate fluorescence; 100% is mature enzyme control, 0% vehicle | activation, % at 7 µM | actives 0.9% (n = 370,000) | AID 652039;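 active means activation above the mean of all tested compounds plus 3 SD, computed per campaign excluding outliers beyond control limits, cut at about 13% in these data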
# KLK7 act conf = proKLK7 activation, confirmation | shares compounds with proKLK7 act | purified proKLK7, EDANS-DABCYL substrate fluorescence; scaled: vehicle 0, mature enzyme 100 | activation, % at 7 µM | actives 68% (n = 3,200) | AID 686949;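 active means activation, as change over the incubation, above the mean of all tested compounds plus 3 SD, cut at about 13% in these data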
# EDANS-DABCYL int = optically interferes with EDANS-DABCYL signal, flagging KLK7 hits; activation, % at 7 µM; AID 686952; actives 80% (n = 3,200); EDANS-DABCYL substrate fluorescence interference, no enzyme, 4 h; solvent 0%, active enzyme control 100%; shares compounds with proKLK7 act;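 active means activation above the all-compound mean plus 3 SD, ignoring values outside control-based bounds, cut at about 4.8% in these data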;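 further: value is the 4 h activation minus the activation read at time zero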
# EDANS interf = counter-screen for kallikrein-7 activators: EDANS-DABCYL interference, dose response; shares compounds with proKLK7 act; EDANS-DABCYL peptide fluorescence interference, no enzyme; EC50, µM; actives 20% (n = 250);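 active means compounds that raise the fluorescence signal in this interference counterscreen, with EC50 at or below 10 µM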;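 further: intact quenched peptide substrate alone read at 355 nm excitation and 520 nm emission; signal is fluorescence gain from T0 to T4 after four hours at room temperature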
# The depositor's hits bear a star; i = inactive; nt = no result given. Sampled rows, rich in hits. Any-hit rate of the full collection: about 3.4%.
SMILES,ADAM10 inh,ADAM17 inh,HGIII-sPLA2 inh,PLCg1 inh,PLCb3 inh,proKLK7 act,KLK7 act conf,EDANS-DABCYL int,others
COc1ccc(C2=CC(c3ccc(OC)c(OC)c3)n3nnnc3N2)c(OC)c1 (stereo not drawn),-67.1,-8.2,-18.1,-243.0,-291.5,15.8*,10.9,-15.4,
O=C1Nc2ccc(S(=O)(=O)NCCC3=CCCCC3)c3cccc1c23,-334.7,-113.0,-14.4,-434.6,i,18.0*,11.6,19.1*,
COc1cccc(C(=O)NCCN2C(=O)C3C4C=CC(C4)C3C2=O)c1 (stereo not drawn),-7.0,-3.5,1.2,-1.8,-2.1,0.4,nt,nt,
CCOC(=O)c1c(C)oc2ccc(NS(=O)(=O)c3ccc4c5c(cccc35)C(=O)N4)cc12,-10.7,-5.0,-55.7,-46.5,-69.6,2.6,nt,nt,
CCOC(=O)C1CN(S(=O)(=O)c2cccs2)c2ccc(CC(=O)OC)cc2O1 (stereo not drawn),1.6,-2.3,3.8,1.2,-5.1,-0.3,nt,nt,
Cc1ccc(NS(=O)(=O)c2c(C(=O)N3CCCCCC3)c(C)n(C)c2C)c(Cl)c1,-2.8,0.1,-1.5,1.6,-7.8,0.8,nt,nt,
CC(C)c1nc(N(C)S(C)(=O)=O)nc(-c2ccc(F)cc2)c1/C=C/[C@H](O)C[C@@H](O)CC(=O)O,-1.8,0.0,-0.1,-1.1,3.0,0.1,nt,nt,
COC(=O)C1(C)NC(c2ccc(O)cc2)C2C(=O)N(c3ccccc3)C(=O)C21 (stereo not drawn),-3.6,-8.3,9.5,-2.0,-6.0,0.2,nt,nt,
O=C(Nc1nc2c(s1)CN(Cc1ccccc1)CC2)c1cccc(S(=O)(=O)N2CCc3ccccc32)c1,-179.3,-43.5,-11.8,-168.6,-156.6,640.5*,20.6*,17.8*,
CC1(C)CC(=O)C2=C(C1)OC(N)=C(C#N)C2c1ccccc1[N+](=O)[O-] (stereo not drawn),-142.4,-56.4,-16.1,-144.2,-167.6,17.1*,12.2,13.3*,
COc1ccc(OC)c2c(N3CC(C)OC(C)C3)cc(C(F)(F)F)nc12 (stereo not drawn),-142.5,-25.0,4.8,i,i,14.6*,13.4*,12.1*,
COc1ccc(-c2ccnc3cc(C(=O)O)nn23)cc1,-413.7,-142.4,6.7,i,i,12.6*,34.3*,31.7*,
CC(C)CCNc1c(-c2cccs2)nc2ccccn12,i,-254.7,11.0,i,i,143.6*,-8.3,-19.3,
COc1cc2cc(C(N)=O)c(N)nc2cc1OC,i,i,-1.5,i,i,73.3*,64.8*,69.1*,
O=C(C[C@H]1C[C@H](C(=O)N2CCOCC2)[C@@]2(CCC3CCCC3)c3[nH]c4cc(-c5ccco5)ccc4c3CCN2C1=O)NCCN1CCOCC1,-288.7,-78.4,-21.7,-225.1,-318.1,91.0*,90.2*,100.7*,
CCc1cc2c(nc1CC)CCCN2S(=O)(=O)c1ccccc1C,-2.7,-3.6,1.8,-2.3,-4.7,0.1,nt,nt,
N#CC1=C(N)Oc2cc(O)c(Cl)cc2C1c1cccnc1 (stereo not drawn),-20.5,-5.2,-4.9,-413.3,-451.5,3.9,nt,nt,
O=c1[nH]c(NCCO)nc2c1C1(CCCCC1)Cc1ccccc1-2,i,-438.8,-30.3,i,i,-9.6,nt,nt,
CCN1C(=O)c2cccc3c(S(=O)(=O)N(C)C)ccc1c23,i,-288.4,-8.7,i,i,64.7*,73.1*,74.7*,
COc1cccc(N2CC(=O)N(NC(=O)CSc3nc(C)cc(C)c3C#N)CC2=O)c1,-107.1,-31.2,5.0,-145.1,-271.0,71.0*,42.4*,45.2*,
CN1C(=O)c2cccc3c(S(=O)(=O)Nc4ccccc4F)ccc1c23,-8.4,-0.1,-6.4,-49.4,-78.5,2.7,nt,nt,
CCOc1ccc(CO[C@@H]2O[C@H](CO)[C@@H](O)[C@H](O)[C@H]2NC(C)=O)cc1OC,-2.6,-2.1,0.6,3.0,-3.6,0.1,nt,nt,
Cc1cccc(C)c1OCc1cccc(C2Nc3ccccc3C(=O)N2Cc2ccco2)c1 (stereo not drawn),-337.8,-111.7,7.4,-125.3,-180.2,nt,nt,nt,
COc1ccccc1C(=O)/C=C/c1ccc(N2CCCCC2)c([N+](=O)[O-])c1,-1.7,2.4,-1.0,1.9,-1.0,-0.2,nt,nt,
CCN(CC)Cc1c(O)ccc2cc(-c3nc4ccccc4n3C)c(=O)oc12,i,i,1.5,i,i,52.2*,73.1*,75.6*,
SMILES,ADAM10 inh,ADAM17 inh,HGIII-sPLA2 inh,PLCg1 inh,PLCb3 inh,proKLK7 act,KLK7 act conf,EDANS-DABCYL int,others
C=CCN1C/C(=C/c2ccccc2)N2C(=O)CC(c3ccccc3)N=C12 (stereo not drawn),-4.3,3.0,5.1,-1.6,-15.6,nt,nt,nt,
O=Cc1coc([B-](F)(F)F)c1,4.2,2.4,9.1,4.6,2.3,0.2,nt,nt,
Cc1cccn2c(=O)c3cc(C#N)c(=NC(=O)c4ccncc4)n(CCCOC(C)C)c3nc12,i,-313.6,10.6,-108.0,-143.2,-0.7,nt,nt,
CCc1cc(=O)oc2c3c(cc(OCC(=O)N[C@H](C(=O)O)[C@H](C)CC)c12)OC(C)(C)CC3,i,i,-4.7,i,i,47.9*,48.6*,49.2*,
Cc1cccc(C2=NN(c3ccccc3)[C@@H](C(=O)N3CCOC3=O)[C@@H]2C)c1,-61.9,-17.4,3.5,-32.2,-49.2,25.6*,114.2*,70.1*,
CCOC(=O)C1CSCCS(=O)(=O)N1Cc1ccccc1C (stereo not drawn),-3.8,-4.7,13.1,-2.6,0.7,-0.4,nt,nt,
COc1cccc(OC)c1C(=O)Nc1nc2cc3c(cc2s1)OCO3,-79.5,-28.5,1.3,-34.6,-56.0,19.2*,-13.4,-12.4,
CC[C@H]1C(c2ccc(F)cc2)=NN(c2ccccc2)[C@@H]1CO,i,i,11.8,i,i,21.9*,-93.6,-120.4,
CCOc1ccc(/C=C/C(=O)Nc2ccc(C(N)=O)cc2)cc1OC,-57.4,-19.1,6.3,-48.3,-34.2,42.5*,85.0*,94.2*,
CN1CCN(S(=O)(=O)c2cccc(C(=O)Nc3sc4c(c3-c3nc5ccccc5[nH]3)CCCC4)c2)CC1,-4.2,-5.9,1.3,-78.7,-89.1,49.9*,-4.2,12.1*,
Cc1cc(Nc2cccc(Cl)c2)nc(-c2ccccc2O)n1,-22.4,-4.5,-1.1,-85.8,-142.1,264.7*,77.0*,105.0*,
O=C(CN1C(=O)NC2(CCCCCC2)C1=O)Nc1cccc(F)c1,-6.6,-2.3,12.8,2.7,-6.4,0.4,nt,nt,

# Compound activity (PubChem)
